Experimental findings from PubChem BioAssay AID485358 (National Center for Advancing Translational Sciences (NCATS), 2010) are described below.

In all, about 340,000 compounds went through this assay and about 1,800 (0.53%) were called active. The list comes from a sample in which actives are over-represented; it also holds similar structures and randomly drawn compounds. Values without a mark were called inactive.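 Rule for the calls: active = activation over 3 SD above normal in the single-dose calcium agonist read (cut at about 30% in these data); inactive = the rest.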

In this experiment the target is D(2) dopamine receptor (Homo sapiens) (UniProt P14416). In words: HTS Assay for Allosteric Agonists of the Human D2 Dopamine Receptor: Primary Screen for Agonists. Note: 0% is about no effect. The conditions noted are these: HEK293 T-REx D2 cells, calcium flux agonist mode; at 2 µM; active compounds read high. Summed up: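 Tetracycline-induced HEK293 Trex cells with D2 receptor force-coupled to calcium signaling, plated overnight at 30 C and loaded with no-wash calcium dye. Calcium flux read kinetically for 180 s after compound addition; responses flag agonists.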
Sequence of D(2) dopamine receptor (Homo sapiens) (P14416 whole entry, looked up): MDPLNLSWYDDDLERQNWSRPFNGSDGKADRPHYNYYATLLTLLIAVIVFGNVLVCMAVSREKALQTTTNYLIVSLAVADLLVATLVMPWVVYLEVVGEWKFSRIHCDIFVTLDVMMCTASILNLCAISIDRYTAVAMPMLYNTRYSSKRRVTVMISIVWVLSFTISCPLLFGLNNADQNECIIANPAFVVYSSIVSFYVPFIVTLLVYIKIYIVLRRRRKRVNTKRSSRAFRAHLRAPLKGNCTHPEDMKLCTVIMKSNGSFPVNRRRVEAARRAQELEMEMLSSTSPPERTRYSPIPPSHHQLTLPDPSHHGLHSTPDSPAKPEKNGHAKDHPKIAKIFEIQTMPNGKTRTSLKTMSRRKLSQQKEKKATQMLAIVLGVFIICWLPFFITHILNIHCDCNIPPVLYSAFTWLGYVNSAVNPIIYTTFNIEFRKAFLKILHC
As to `OC(COc1ccc2c(c1)CCC2)CN1CCN(c2cccc(Cl)c2)CC1` (configuration not stated), the activation is 55.1% (active).

For the compound `O=C(C(c1ccccc1)c1ccccc1)N1CCN(CC(O)COc2ccccc2)CC1` (configuration not stated), the activation is -0.117%.

Take `Cc1ccc(F)cc1NC(=O)N1CCCN(c2ccc(C(F)(F)F)cn2)CC1`: the activation is 0.948%. Next, `COc1cccc(OC)c1C(=O)N1CCN(Cc2cccnc2)CC1`: 1.08%. With `CCCCCc1c(C)nc(N2CCN(Cc3ccc4c(c3)OCO4)CC2)[nH]c1=O` the figure was 0.0879%; with `O=C(CCC1CCCN(C(=O)Cc2ccc(F)cc2)C1)N1CCN(c2ccccn2)CC1` (configuration not stated), 0.424%; with `O=C(Cn1cc(SCc2ccccc2)c2ccccc21)N1CCCCC1`, 0.397%. With `COc1ccc(C2=NC(c3ccncc3)=Nc3ccc(Br)cc3N2)cc1`, the activation is 2.06%. With `CCN(C(=O)Cn1c(=O)nc(-c2ccccc2)c2cc(Cl)ccc21)c1cccc(C)c1` the figure was 6.7%; with `CC(C(=O)N(C)CC(=O)Nc1ccccc1C(F)(F)F)N1C(=O)c2ccccc2C1=O` (configuration not stated), -0.167%. As to `COc1ccc(OC)c(C(=O)c2ccc(C(=O)N3CCN(Cc4csc(C)n4)CC3)cc2)c1`, the activation was 37.6% (active). With `Cc1ccc(OCC(O)CN2CCN(CC(O)COc3ccc(C)cc3Cl)CC2)c(Cl)c1` (configuration not stated) the figure was 0.53%; with `COc1ccccc1C(=O)Nc1c(C(=O)N(C)Cc2ccccc2)sc2nc(C)c(Cl)c(C)c12`, 0.563%; with `Cc1cc(=O)c2cc(C(=O)Nc3cccc(C)c3C)ccc2[nH]1`, 1.06%. Next, `CCN(CC)CCC(c1ccc2c(c1)OCO2)c1c(OC)cc(OC)c2c(-c3ccccc3)cc(=O)oc12` (configuration not stated): -1.38%; `O=S(=O)(NCCc1nnc2ccc(SCc3ccc(Cl)cc3Cl)nn12)c1ccccc1`: 0.55%. Consider `CCCC(=O)N1c2ccc(-c3csc(N)n3)cc2CC1C` (configuration not stated), for which the activation was 0.868%. Turning to `CCCN(CCC)c1nc2c(C)cccn2c(=O)c1/C=C1/SC(=S)N(Cc2ccco2)C1=O`, the activation is 9.37%.

With `COc1cccc(NC(=O)c2ccc3nc(CCc4ccccc4)oc3c2)c1`, the activation was 0.0569%. With `CSc1cccc(NC(=O)CN2C(=O)CCc3cc(S(=O)(=O)N4CCCCC4)ccc32)c1` the figure was 1.49%; with `CS(=O)(=O)N1CCC(C(=O)N2CCN(c3ccccc3)CC2)CC1`, 6.31%. Next, `O=C(CSc1n[nH]c(=O)n1-c1ccccc1)Nc1ccccc1C(F)(F)F`: 0.222%; `Cc1ccc(CN2CCN(c3ncccn3)CC2)c(C)c1`: 71.3% (active). Next, `COc1ccc(CCNC(=O)c2cc3cccc4c3n2CC(C)S4)c(OC)c1OC` (configuration not stated): -0.932%.

As for `Clc1ccc(CN2CCCCCC2)cc1Cl`, the activation was 0.701%.

On to `Cc1cc(C)cc(NC(=O)COc2coc(CN3CCN(c4ccccc4)CC3)cc2=O)c1`, for which the activation was 5.66%. `Cc1cc2nc3c(=O)n(Cc4ccccc4)c(=O)[nH]c3nc2cc1N`: the activation is 64.2% (active). Next, `CNC(=S)N1CCN(c2ccccn2)CC1`: 2.09%; `CCc1ccc2oc(-c3ccc(N)cc3)nc2c1`: 0.79%; `O=C(c1c(F)cccc1Cl)N1CCN(c2ccccn2)CC1`: -0.0487%. Consider `O=CN1CCN(C(=O)c2ccc(Br)o2)CC1`, for which the activation is 0.34%.

Regarding `CC(=C1C(=O)c2ccccc2C1=O)N1CCN(c2ccccn2)CC1`, the activation was 62.2% (active). For `OCC1(Cc2ccccc2)CCN(Cc2cc3ccccc3o2)CC1`, the activation is 58.8% (active). In the case of `COc1ccccc1OCC(=O)Nc1nnc2n1CCS2`, the activation was -1.11%. With `COc1cccc(CNc2nccn(-c3ccc(OC)c(OC)c3)c2=O)c1` the figure was 0.433%. Turning to `O=C1Nc2ccccc2/C1=C/c1ccnc2ccccc12`, the activation was 1.57%. Consider `Cc1nc(SCC(=O)N2CCN(c3ccccc3)CC2)[nH]c(=O)c1C`, for which the activation is 16%.

In the case of `Cc1c(Cl)cccc1-c1ccc(CNCCCSc2nnnn2C)o1`, the activation is 0.946%. With `COc1ccccc1NC(=O)CCN1CCN(c2ccc(Cl)cc2)CC1` the figure was -0.695%. Next, `COc1ccc(-c2cc(C(=O)N3CCN(Cc4ccc5c(c4)OCO5)CC3)on2)cc1OC`: -0.524%. With `COc1cc(OC)c(NC(=O)Cc2ccc(-n3c(C)nc4cccnc43)cc2)cc1Cl`, the activation is -0.621%.

On to `CS/C(=C\C(=O)c1ccco1)Nc1ccccc1Cl`, for which the activation is 34.5% (active).

Take `C=CCNC(=O)/C=C/c1ccc(C(C)C)cc1`: the activation was 0.0403%. Regarding `O=[N+]([O-])c1ccc(N2CCN(CC(O)COc3ccccc3)CC2)cc1` (configuration not stated), the activation was -0.607%. Regarding `COc1ccc(CCC(=O)NCc2ccc3c(c2)CCN3C(=O)c2ccc(F)cc2)cc1`, the activation is 1.61%. For the compound `C=Cc1ccc(Cn2c(C(=O)OC)cc3sc(C)cc32)cc1`, the activation was 0.446%. With `Cc1c(CCNC(=O)c2ccc(C(F)(F)F)cc2)sc2nc(-c3ccc(F)cc3)nn12` the figure was -2.35%; with `CCn1c(=O)cc(OCC(=O)Nc2cc(Cl)c(OC)cc2OC)c2ccccc21`, -0.253%; with `CCOC(=O)c1nnn2c3ccccc3c(=O)n(C)c12`, 0.451%. Turning to `CN(C)c1ccc(/C=C2\NC(=S)N(Cc3ccccc3)C2=O)cc1`, the activation is 45.9% (active). Next, `COc1ccc(Cl)cc1NC(=O)Cn1c(=O)c2ccccc2n2nncc12`: 0.159%; `COc1ccc(-c2cn3nc(N4CCCC(C(=O)NCCCOC(C)C)C4)sc3n2)cc1` (configuration not stated): -0.281%. With `CNCC(O)CN1CCN(c2ccccc2OC)CC1` (configuration not stated) the figure was 0.328%.

For the compound `Cc1ccc(-n2c(SCC(=O)Nc3cccc(F)c3)nc3c(oc4ccccc43)c2=O)cc1C`, the activation is 2.59%. Consider `O=C(Nc1cccc2ccccc12)N1CCN(Cc2ccc3c(c2)OCO3)CC1`, for which the activation is 5.88%. Turning to `Cc1cc(C)cc(NC(=O)Cn2c(=O)c3ccccc3n3nncc23)c1`, the activation was 0.456%. With `O=C(c1cccs1)N1CCN(Cc2ccc3c(c2)OCO3)CC1` the figure was 84.2% (active); with `CCc1ccc2oc(-c3ccc(C)c(NC(=O)/C=C/c4ccco4)c3)nc2c1`, 0.62%. Regarding `Cc1cc(C)c2oc(C(=O)Nc3c(C(=O)Nc4ccccc4)oc4ccccc34)cc(=O)c2c1`, the activation was 0.443%.

With `COc1cc(OC)c(N(C)C(=O)c2cc3c(=O)oc4ccccc4c3s2)cc1Cl`, the activation was 0.129%.

Regarding `CCn1c(=O)c(=O)n(CC)c2cc(N3CCCCC3)c(NC(=O)c3cccc(F)c3)cc21`, the activation was -0.09%. `Cc1cc(C)n2nc(C(=O)Oc3ccc4c(c3)OCO4)nc2n1`: the activation was -0.808%. For `CCN(CC)c1ccc2oc(=O)c(C)nc2c1`, the activation was 33.2% (active). As to `CC1CCN(S(=O)(=O)c2ccc3c(c2)N(CC(=O)NCc2ccccc2Cl)C(=O)CO3)CC1`, the activation is -0.934%.

On to `O=C(CCN1CCN(C/C=C/c2ccccc2)CC1)Nc1cccc(F)c1`, for which the activation is 1.58%.

For the compound `O=C(/C=C/c1cn(CC(O)CN2CCc3ccccc32)c2ccccc12)c1ccc(Br)cc1` (configuration not stated), the activation was 2.61%. On to `CCCN(CCC)C(=O)C1CCCN(c2ncnc3c2nc2n3CCCCC2)C1` (configuration not stated), for which the activation is 0.0903%. Next, `CNCC(O)c1ccc(O)c(O)c1` (configuration not stated): 64.9% (active). With `Cc1nc2nc(SCC(=O)NC3CCC(C)CC3)nn2c(C)c1Cc1ccccc1Cl` (configuration not stated) the figure was -0.0264%; with `Cc1nc2ccc(S(=O)(=O)NC(C(=O)NCc3ccccc3Cl)C(C)C)cc2s1` (configuration not stated), -0.364%.

Take `CC(C)OC(=O)C(C#N)c1nc2ccccc2nc1N1CCN(Cc2ccc3c(c2)OCO3)CC1` (configuration not stated): the activation was 48.3% (active). With `CCN(CCCNC(=O)CSc1cc(=O)n(C)c2cc(Cl)ccc12)c1cccc(C)c1` the figure was 0.221%; with `COc1ccc(-c2nn3c(=O)cc(CN4CCN(C(=O)c5ccc(OC)c(OC)c5)CC4)nc3s2)cc1`, 0.0582%. With `O=C1c2cccc3c([N+](=O)[O-])ccc(c23)C(=O)N1CC1CCCO1` (configuration not stated) the figure was 3%; with `CCCCOc1ccc(CN2C(=O)C(=O)c3cc(Br)cc(C)c32)cc1OC`, -0.896%; with `CC(C)(C)C(=O)OCc1nc(-c2ccc(O)c(O)c2)cs1`, 73.8% (active). Turning to `CC(NC(=O)c1cc2c(=O)n3ccccc3nc2n(C(C)C)c1=N)c1ccccc1` (configuration not stated), the activation is 0.527%. Next, `Cn1c(C(=O)NCCCN2CCN(c3cccc(Cl)c3)CC2)cc2c(=O)n(C)c3ccccc3c21`: 60.1% (active).

`Cc1ccccc1OCC(=O)Nc1c(C(=O)Nc2ccccc2F)oc2ccccc12`: the activation is -0.888%.

For the compound `Cc1onc(C(=O)NN)c1-c1csc(COc2ccccc2)n1`, the activation was -1.45%. With `CC1=Nc2cc(C(=O)NCc3ccc(C)cc3)ccc2Sc2ccc(Cl)cc21` the figure was 0.834%; with `COC(=O)C1=C(c2ccccc2)c2ccccc2S(=O)(=O)N1CC(=O)Nc1ccccc1C(F)(F)F`, -0.526%. As for `COc1ccc2c(CN3CCN(S(=O)(=O)c4cccs4)CC3)cc(=O)oc2c1`, the activation is 1.59%. For the compound `CCC(=O)Nc1ccc2c(c1)nc(CCN1CCN(c3ccccn3)CC1)n2C`, the activation was 78.2% (active).

With `CCOc1cc(/C=C(\C#N)c2nc(-c3cccs3)c(NC(C)=O)s2)ccc1O`, the activation was 31.5% (active). With `O=C(c1ccc2ccccc2n1)N1CCN(c2ccccc2Cl)CC1` the figure was 1.21%. Next, `COc1ccc2oc(=O)cc(CN3CCOCC3)c2c1`: 0.172%.
